In the library only some 8.2% were active in any assay of this set; here they are far more common.
ELG1 repair inh – blocks ELG1-dependent DNA repair in HEK293T cells; HEK293T ELG1-luciferase reporter, luminescence, 16 h; DNA damage induced by 5-fluorouridine; Potency, µM (highest dose often 46.1 µM), without a hit: at the top dose activity change, negative = inhibition, most hits filed as inhibitors; actives 2.3% (n = 330,000); AID 504467; note: % is set by controls: 0 for no effect and ±100 for the full control effect; nearly all actives have a fitted effect of over 55% in size
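Cells (2,000 per well) received 5-fluorouridine plus test compound or DMSO and were incubated 16 hr at 37 °C, 5% CO2. Luciferase activity was read by luminescence 30 min after ONE-Glo addition; signal suppression marked inhibition of damage-induced ELG1 function.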
SW480 rerep – induces DNA re-replication in SW480 colon adenocarcinoma cells; SW480 DNA re-replication, Hoechst DNA content imaging, 48 h; Potency, µM (series often up to 46.1 µM), for the others: at the highest dose re-replication activation, most hits filed as activators; actives 1.8% (n = 340,000); AID 624297; note: % of control where 0% means no effect; nearly all actives have a fitted effect of over 55% in size
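Per well, 250 cells were exposed to pinned compound for 48 hr. Nuclear DNA was visualised with Hoechst (40 min, 37 C) and total object intensity recorded by fluorescence scanning.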
MCF10A rerep – induces DNA re-replication in MCF 10a normal breast cells; MCF 10A DNA re-replication, Hoechst nuclear intensity, 48 h; Potency, µM (highest dose often 46.1 µM), for the others: at the highest dose activity, positive = re-replication, actives largely listed as activators; actives 2.9% (n = 350,000); AID 624296; note: % of control where 0% means no effect; nearly all actives have a fitted effect of over 50% in size
KB-V1 cytotox – KB-V1 MDR subline cytotoxicity; actives 3.4% (n = 400,000); Potency, µM (doses to about 46.1 µM), usual class: cytotoxic; KB-V1 MDR cells viability, CellTiter-Glo, 72 h; AID 1347076; note: % is set by controls: 0 for no effect and ±100 for the full control effect; nearly all actives have a fitted effect of over 60% in size
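Cytotoxicity via CellTiter-Glo luminescence after 72 h compound exposure at 37 degrees C. Cells: drug-selected KB-V1 line, DMEM phenol-red free plus 10% FBS. Compounds tested at multiple concentrations; normalized data fitted to concentration-effect curves.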
KB-3-1 cytotox – kills parental KB-3-1 adenocarcinoma cells; actives 1.4% (n = 400,000); Potency, µM (top dose mostly 46.1 µM), actives largely listed as cytotoxic; AID 1347075; KB-3-1 viability, CellTiter-Glo ATP luminescence, 72 h; note: % is set by controls: 0 for no effect and ±100 for the full control effect; nearly all actives have a fitted effect of over 60% in size
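Viability of parental KB-3-1 cells, measured by CellTiter-Glo luminescence, followed a 72 h incubation at 37 °C with pinned compounds in phenol-red-free DMEM containing 10% FBS.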
An asterisk follows results filed as active; i = inactive; ? = inconclusive; · = not tested or not shown; ! = repeats disagree. Calls come from the whole dose curve; as a rule, active = well fitted curve in the direction sought with a large enough effect; inconclusive = small, poorly fitted or top-dose-only effect, or another doubt; inactive = no such curve, though single readings can be large; an effect the other way counts as inactive or inconclusive. Potency is the fitted concentration of half-maximal effect.

SMILES | ELG1 repair inh | SW480 rerep | MCF10A rerep | KB-V1 cytotox | KB-3-1 cytotox
COc1ccc(NC(=O)c2cc(C3CCCCN3C(=O)c3cccs3)on2)c(C)c1 (centres undefined) | · | · | · | i | i
CC(C)(C)c1ccc(OCCC(=O)Nc2ccc(N3CCOCC3)cc2N2CCOCC2)cc1 | 21µM* | ? | ? | i | i
Nc1ccc2c(c1)Oc1ccccc1C=C2 | 20% | -6% | 3% | i | i
COc1ccccc1OCCNC(=O)c1cccc(S(=O)(=O)NCc2ccccc2)c1 | ? | 14% | 20% | i | ?
Clc1ccc(C2Nc3cccc4cccc(c34)N2)c(Cl)c1 | · | ? | 1% | i | ?
CCC(Sc1nc2sc(C(=O)OC)c(C)c2c(=O)n1N)C(=O)N(CC)CC (centres undefined) | 4% | -7% | 1% | 3.7µM* | i
CCCCOc1ccc(C(=O)CCN2CCCCC2)cc1 | 6% | 10µM*! | 16µM* | i | i
Cc1cccc(C)c1Cn1c(C)c(C(=O)NCc2ccc(C#N)cc2)sc1=O | · | · | · | 18µM* | ?
C[C@H]1CN(CCc2ccccc2)C(=O)[C@@H]1CC(=O)Nc1ccccc1 | · | · | · | i | i
COc1cc(/C=N\NC(=O)c2cccc(Cl)c2)ccc1Oc1ccc([N+](=O)[O-])cn1 | ? | 21µM* | ? | ? | i
O=C(C1CCC(CNS(=O)(=O)c2ccc(Br)s2)CC1)N1CCN(c2ccccc2)CC1 (centres undefined) | · | · | · | i | i
CC1CCN(c2c(NCc3ccc(C(=O)N4CCc5ccccc54)cc3)c(=O)c2=O)CC1 | ? | 6.5µM* | 3.7µM* | i | 1.6µM*
CCOC(=O)C1=C(N)n2c(s/c(=C\c3cccnc3)c2=O)=C(C#N)C1c1cccnc1 (centres undefined) | · | 1% | 7% | i | i
O=C(NCC1CC1)Nc1cccs1 | 13% | -2% | -1% | i | i
COc1ccc(-c2nc(-c3ccccc3)nc(N3CCN(C)CC3)c2C#N)cc1 | 21µM* | -17% | 11% | ? | ?
COc1ccccc1NC(=O)Cn1c(=O)n(Cc2ccco2)c(=O)c2oc3ccccc3c21 | · | · | · | i | i
CCC1CCCCN1c1cc(C)nc2cc(-c3cccc(C)c3)nn12 (centres undefined) | -19% | ? | 3.5µM* | i | i
COc1cc2nc(Nc3ccc(C)c(Cl)c3)nc(N)c2cc1OC | ? | 21µM* | 21µM* | ? | i
COc1ccc(CNn2c(-c3cccc(C)c3)nc3ccccc3c2=O)cc1OC | 15µM* | -1% | 0% | 23µM* | i
COc1ccc(C)cc1NC(=O)NC1CC(=O)N(c2ccc3c(c2)OCCO3)C1 (centres undefined) | · | · | · | i | i
CCN(CC(=O)Nc1c(F)cccc1F)C(=O)c1ccc(S(=O)(=O)N2CCCCCC2)cc1 | -22% | -5% | 2% | ? | i
Cc1ccc(Cl)cc1OCC(=O)NCCOC(=O)Nc1sc(=S)n(C)c1C | -20% | 2% | 17% | 13µM* | ?
O=C(N[C@@H]1C/C=C\C[C@@H](CC(=O)N(CCO)Cc2ccccc2)C(=O)NCCOC1=O)OCC1c2ccccc2-c2ccccc21 | -28% | -2% | 15% | i | i
Cc1ccc2c(CN(C)Cc3ccc(Cl)cc3)cc(=O)oc2c1 | 6% | -25% | ? | i | i
COC(=O)c1ccc2c(c1)C(C)(C)C(/C=C/c1ccccc1O)=[N+]2C | 6.5µM* | 5.6µM* | 7.1µM* | ? | 4.5µM*
SMILES | ELG1 repair inh | SW480 rerep | MCF10A rerep | KB-V1 cytotox | KB-3-1 cytotox
Cc1cc(C(=O)Nc2c(C)nn(Cc3ccccc3Cl)c2C)no1 | -1% | -2% | 3% | 21µM* | i
COc1ccc(-c2c3c(cc(C)[n+]2[O-])oc2ccc(OC)cc23)cc1 | ? | 15% | 16µM* | 10µM* | ?
Cc1cc(SCC(=O)c2cccs2)n2nc(C)c(-c3ccccc3)c2n1 | ? | ? | ? | 21µM* | i
CC1=CC(C)(C)Nc2ccc(OC(=O)C(Cc3ccccc3)N3C(=O)c4ccccc4C3=O)cc21 (centres undefined) | 8% | 14% | ? | i | i
COc1cccc(/C=C2\SC(=S)N(CCC(=O)N3CCCCC3)C2=O)c1 | -5% | -2% | 10µM* | i | ?
Cc1ncc(C[n+]2csc(CCOP(=O)(O)O)c2C)c(N)n1 | · | -5% | -2% | · | ·
COc1cccc(Cl)c1NC(=O)N1CCc2c([nH]c3ccccc23)C1C(F)(F)F (centres undefined) | ? | ? | 5.8µM* | i | i
COc1ccc(-c2cc(C(=O)Nc3c(C)nn(Cc4ccccc4Cl)c3C)no2)cc1OC | 23µM* | -2% | 29% | ? | ?
CC(C)[C@@H](NC(=O)OC(C)(C)C)c1cc(C(=O)c2c(-c3ccccc3)[nH]c3ccccc23)c(N)s1 | · | · | · | 23µM* | ?
CCOC1=C2[C@@H](CN(S(=O)(=O)c3ccc(C)cc3)[C@H]2c2cccc3ccccc23)[C@H]2C(=O)N(c3ccccc3)C(=O)[C@H]2C1 | · | · | · | i | i
Cc1cc(C)n(-c2cc(C(C)(C)C)nc3c(-c4ccc(Cl)cc4)cnn23)n1 | 0% | ? | 23µM* | i | i
CCC(Sc1nc2c(c(=O)[nH]1)CCC2)C(=O)Nc1cccc(OC)c1 (centres undefined) | -8% | 0% | 23% | 16µM* | i
CCc1ccc(S(=O)(=O)/N=C2\C=C(NS(=O)(=O)c3ccccc3)C(=O)c3ccccc32)cc1 | -30% | 12% | 12% | i | i
c1ccc(-c2nc(-c3ccccn3)no2)cc1 | ? | 2% | ? | 16µM* | 9.2µM*
CN(C)c1ccc(/C=C2\CCc3cc(N)ccc32)cc1 | · | · | · | i | i
NC(=NCCc1ccccc1)NC(=O)c1cc(Cl)ccc1O | · | 21µM* | ? | ? | ?
S=C(NCc1ccc(Cl)cc1)NC1CCN(Cc2ccccc2)CC1 | 18µM* | 16µM* | ? | 16µM* | ?
COC(=O)Nc1nc(-c2ccccc2)c(C(=O)c2ccc(Cl)cc2)s1 | ? | 1.3µM* | 1µM* | 0.58µM* | 1µM*
CCOC(=O)CSc1nc2ccc(NC(=O)c3ccc(C)cc3)cc2s1 | · | · | · | i | i
CCOc1ccc(-c2c(C)nn3c(C)c(C(=O)NCc4cccc(OC)c4)cnc23)cc1OCC | · | · | · | i | i
O=C1/C(=C/c2ccccc2)CCC1C1CCCC1 (centres undefined) | ? | 12% | 20% | i | i
O=C(Nc1ccccc1C(=O)NCC1CCCO1)c1ccc(Cl)cc1Cl (centres undefined) | 0% | 1% | 3% | 6.5µM* | i
